Source: PubChem
In the library only some 6.5% were active in any assay of this set; here they are far more common.
MARV entry inh – Marburg virus entry inhibition; 1.8% of 300,000 active; Potency, µM (highest dose often 37.8 µM), inactives show at the highest dose activity change, negative = inhibition, actives largely listed as inhibitors; Marburg virus pseudotyped entry inhibition, cell reporter; calls by dose curve; tested in HEK293 cells; also: potency is read from the fitted curve at half-maximal effect
Lassa entry inh – Lassa virus entry inhibition | Lassa virus pseudotype entry inhibition, cell reporter | Potency, µM (top dose mostly 37.9 µM), inactives show at the highest dose activity change, negative = inhibition, usual class: inhibitors | 1.2% of 300,000 active | AID 540256; calls by dose curve; tested in HEK293 cells; also: potency is read from the fitted curve at half-maximal effect; nearly all actives have a fitted effect of over 50% in size
VACV Venus inh – vaccinia inhibition (Venus reporter). Vaccinia virus Venus reporter expression, fluorescence. Potency, µM (top dose mostly 36.5 µM), for the others: at the top dose activity change, negative = inhibition, most hits filed as inhibitors. 0.46% of 330,000 active; calls by dose curve; tested in A549 cells; also: potency is read from the fitted curve at half-maximal effect; nearly all actives have a fitted effect of over 30% in size
FMDV inh – antivirals against foot and mouth disease virus; FMDV antiviral cell-based qHTS; Potency, µM (doses to about 57.9 µM), for inactives: top-dose activity change, negative = inhibition, most hits filed as inhibitors; 1.2% of 410,000 active; calls by dose curve; tested in HEK293T cells; also: read-out not given here; potency is read from the fitted curve at half-maximal effect; nearly all actives have a fitted effect of over 45% in size
Vaccinia mCherry – inhibitors of vaccinia virus infection (mCherry reporter signal); Vaccinia virus mCherry reporter infection, fluorescence; Potency, µM (top dose mostly 36.5 µM), for inactives: top-dose activity change, negative = inhibition, usual class: inhibitors; 0.63% of 310,000 active; calls by dose curve; tested in A549 cells; also: potency is read from the fitted curve at half-maximal effect; nearly all actives have a fitted effect of over 35% in size
HCMV antiviral – inhibitors of human cytomegalovirus; HFF cells, HCMV-luciferase reporter, 72 h; active compounds read low; AID 1259415; activity change, negative = inhibition, % at 57.5 µM; 4.5% of 410,000 active; in the data active = activity change below about -60%; inconclusive = no clear call, values can overlap the other calls; inactive = above about -39%
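Luciferase read-out from HCMV-luciferase-infected HFFs (MOI 1 PFU/cell) 72 h post infection at 37C; compounds added after 16 h cell attachment; activity normalized between buffer-only basal and Salinomycin (10uM) inhibitor controls.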
* hit, by the source's call; i = inactive; ? = inconclusive; . = no result given; + = active, no number; ! = a repeat was not active; [ ] = dose if it differs, or a comment. % is scaled to controls: 0 for no effect and ±100 for the full control effect.

SMILES | MARV entry inh | Lassa entry inh | VACV Venus inh | FMDV inh | Vaccinia mCherry | HCMV antiviral
Cc1nc2cc(NC(=O)Nc3nccs3)ccc2n1C | ? | 13µM* | -20.0% | . | -22.3% | 35.4
CC(=O)[C@]12C[C@@H]3CCCN(C(=O)N[C@@H]1c1ccccc1)[C@@H]32 | 0.3%[14.2 µM] | . | . | . | . | .
CNc1nc(C(=O)O)nc(N2CCOCC2)n1 | 0.3% | -1.8% | -1.5% | 1.8% | -9.0% | -104.6*
CCN(C(=O)COC(=O)/C=C/c1nc2ccccc2s1)c1c(N)n(Cc2ccccc2)c(=O)[nH]c1=O | . | . | . | 37.3% | . | -2.0
COc1ccc(NC(=O)C(=O)NCC2CCCN2S(=O)(=O)c2ccc(C)cc2)cc1 (centres undefined) | ? | ? | -24.9% | -22.5% | ? | -85.1*
COc1ccc2cc(C(=O)/C=C/c3cc(OC)c(O)c(OC)c3)ccc2c1 | ? | ? | 321.2% | 20.5% | ? | -33.4
Cc1c2ccccc2nc2c(F)c(N(C)C)c(F)c(F)c12 | 6.0% | -4.6% | 32.1% | 35.8% | -7.5% | 15.6
O=[N+]([O-])c1cccc(NC(=S)N2CCN(c3ccccn3)CC2)c1 | ? | ? | -9.8% | -3.2% | -18.1% | -65.3*
COc1cccc(/C=N/NC(=O)c2ccoc2C)c1O | . | . | ? | -29.2% | 4.47µM* | -81.8*
CCOc1cc(/C=C2/C(=O)ON=C2C)cc(Br)c1O | . | . | 5.9% | ? | i | 38.5
Cc1ccc(CSCCC(=O)N2CCN(c3cc(C)ccc3C)CC2)cc1 | . | -4.7%[46.1 µM] | -10.9% | ? | -14.2% | -9.6
Oc1ccc2ccccc2c1N=Nc1ccc(F)cc1 | -1.6% | -22.0% | 3.0% | 2.6% | -4.9% | 33.5
CCOc1ccc(OCC)c(NC(=O)c2nnn(Cc3cc(Br)ccc3OC)c2N)c1 | ? | -10.1%[46.1 µM] | -18.6% | -23.1% | -20.7% | 2.9
CCc1ccc(-n2c(C)cc(/C=N/NC(=O)c3ccncc3)c2C)cc1 | . | . | . | -16.5% | . | -79.0*
CCN1CCN(C(=O)c2ccc(Cl)c(S(=O)(=O)N3CCCCC3)c2)CC1 | 7.1% | -1.9% | -6.7% | -10.4% | -12.0% | -28.6
O=[N+]([O-])c1ccc2nc(/C=C/c3ccc(Cl)cc3)[nH]c2c1 | ? | ? | ? | . | -20.0% | -85.8*
Cc1ccc(C(C)C)cc1NC(=O)Nc1ccc([N+](=O)[O-])cc1 | . | . | 10µM* | ? | ? | -102.1*
COc1ccc(C(=O)Oc2cc3c4c(c2)C(C)=CC(C)(C)N4C(=O)C3=O)cc1OC | ? | 12.0% | -6.3% | ? | -12.1% | -13.8
O=C(NN=C(c1ccccc1)c1ccccn1)c1ccccc1 | 6.31µM* | ? | ? | -13.5% | 2µM* | -97.7*
COc1ccccc1N(C)S(=O)(=O)c1ccc(C(=O)Nc2ccncc2)cc1 | ? | -20.4% | -18.2% | 31.6µM* | i | ?
CCCC(=O)Nc1nc(-c2ccccc2)ns1 | ? | 20.6µM* | -14.8% | 17.0% | -2.9% | 54.8
Cc1ccc(S(=O)(=O)N2CCCCC2)cc1NCC(=O)Nc1ccc(Br)cc1F | . | . | ? | ? | ? | -85.8*
CC1CCCCN1C(=O)COC(=O)/C=C/c1ccc2ccccc2n1 (centres undefined) | . | . | ? | 50.5% | ? | -84.3*
Fc1ccc(NC(=S)N2CCCN(c3ccc(C(F)(F)F)cn3)CC2)c(F)c1 | . | . | . | ? | . | -79.8*
C[C@H](NC(=O)c1nc[nH]c1C(=O)NCc1ccc(CNC(=O)OC(C)(C)C)cc1)c1ccccc1 | . | . | ? | 31.6µM* | ? | -14.0
SMILES | MARV entry inh | Lassa entry inh | VACV Venus inh | FMDV inh | Vaccinia mCherry | HCMV antiviral
OCC[C@@H]1C[C@@H](O)[C@H](O)[C@@]2(OCCc3ccccc32)O1 | . | . | -4.0% | -12.5% | i | 35.9
CCOc1ccc(N2C(=O)/C(=C/c3ccc(C)o3)C(=O)NC2=S)cc1 | . | . | . | 39.8µM* | . | 1.7
Cc1ccc2nc(-c3ccccn3)[nH]c2c1 | ? | 6.31µM* | -7.4% | -39.5% | -11.5% | 7.1
CC(=O)Nc1cccc(NC(=O)Nc2cccc(Cl)c2C)c1 | -1.2%[46.1 µM] | -16.8%[46.1 µM] | -22.7% | -11.8% | i | -71.0*
Cc1sc2ncnc(N3CCC(C(=O)Nc4nc(-c5ccc(F)cc5)cs4)CC3)c2c1C | ? | ? | 2.5% | 0.0% | i | -65.4*
CCOC(=O)c1c(C)nc(C)c(C(=O)OCC)c1-c1ccccc1 | 22.0% | 0.5% | . | 0.0% | . | 9.3
Cc1ccc(-c2csc(N/N=C/c3ccco3)n2)cc1 | ? | ? | -22.6% | 56.4% | -22.8% | 28.6
O=C1Nc2ccc(F)cc2C12SCCS2 | -7.8% | ? | -10.4% | -4.1% | -5.5% | -106.7*
CCOC(=O)C1(Cc2cccc(OC)c2)CCN(Cc2cccc(OCC)c2O)CC1 | 7.08µM* | -24.3%[46.1 µM] | -11.5% | ? | -26.3% | ?
COC(=O)c1ccc(NC(=O)CCc2nnc3ccc(NCc4ccco4)nn23)cc1 | 12.9%[46.1 µM] | 0.4%[46.1 µM] | -7.5% | -2.0% | i | +
O=C(CCc1ccccc1)N/N=C/c1cc(Br)ccc1O | 22.4µM* | ? | ? | -3.7% | 12.6µM* | -76.2*
Cc1cc(C)c(C(=O)Nc2ccc(C)c(C)c2)c(CC(C)(C)C(=O)O)c1 | -10.6%[14.2 µM] | 19.5% | -17.2% | 9.9% | -11.9% | -31.3
Cc1ccc(NC(=O)C2CCCN(S(=O)(=O)c3cnc[nH]3)C2)cc1F (centres undefined) | . | . | -8.1% | -9.8% | -1.7% | 61.2
COc1ccc(OC)c2c1C(=O)CC2C (centres undefined) | . | . | -9.9% | -15.0% | i | 15.2
COc1ccc(/C=N/NC(=O)c2cc(-c3ccccc3)nc3ccccc23)c(OC)c1 | . | . | . | -9.5% | . | 70.0
CCNC(=O)[C@@H]1[C@@H](CO)[C@@H]2Cn3c(cccc3=O)[C@@H]2N1Cc1cccc(F)c1 | . | . | . | . | . | 16.8
COc1ccc2c(c1)CCc1cnc(-n3ncc(C(=O)N(C)CC4CCCN(C)C4)c3C)nc1-2 (centres undefined) | . | . | -8.0% | -5.9% | -7.8% | .
CN1CCN(c2ccc(NC(=O)Oc3ccccc3)cc2)CC1 | ? | 4.2% | -0.6% | 46.0% | -8.3% | -13.2
CC(=O)N(Cc1ccc(F)cc1)c1cccc(C)c1C | -21.8%[46.1 µM] | -11.7% | -15.4% | -14.5% | -17.1% | ?
Cc1ccccc1C(=O)N=c1ccn(-c2nc3ccccc3nc2NS(=O)(=O)c2ccc(F)cc2)cc1 | . | . | . | 0.6% | . | -60.6*
Cc1cc(C)c2sc(N3CCN(C(=O)c4ccc(N(C)C)cc4)CC3)nc2c1 | . | 3.8%[46.1 µM] | -8.0% | -10.2% | -1.3% | -13.4
CCc1ccc(-c2nc3cc(NC(=O)c4ccc(F)cc4)ccc3o2)cc1 | . | 18.5%[46.1 µM] | -1.8% | -21.5% | -9.0% | -20.1
Cc1nn2c(=O)cc(COC(=O)c3cccc(NC(=O)COc4ccc(C)c(C)c4)c3)nc2s1 | . | 10.5%[46.1 µM] | -6.7% | 15.3% | -13.1% | -61.7*
